# Measured values published in the supplement of paper PMC6555819.
# What was measured:
# Assay in all cases: PBM binding z-score (relative to random genomic background probes); higher = stronger binding; sequences stand for … in GC…GCGATTGACAGCGTAGAATGAAGG
# [1] = tested on: FXR:RXRa (NR concentration 270 nM, RXRa partner concentration 90 nM)
# Method in brief: (§1)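 Random background probes are the reference for binding z-scores. These scores derive from regression-normalized fluorescence on custom Agilent 4×180K protein-binding microarrays incubated 1 h with ligand-free nuclear receptor dimers. Binding was detected with antibodies against each partner (one per run).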
# [2] = tested on: LXRa:RXRa (NR concentration 270 nM, RXRa partner concentration 90 nM)
# Method in brief: as §1
# [3] = tested on: LXRa homodimer (NR concentration 270 nM)
# Method in brief: as §1
# [4] = tested on: LXRb:RXRa (NR concentration 270 nM, RXRa partner concentration 90 nM)
# Method in brief: as §1
# [5] = tested on: LXRb homodimer (NR concentration 270 nM)
# Method in brief: as §1
# [6] = tested on: PPARa:RXRa (NR concentration 270 nM, RXRa partner concentration 90 nM)
# Method in brief: as §1
# [7] = tested on: PPARg:RXRa (NR concentration 180 nM, RXRa partner concentration 90 nM)
# Method in brief: as §1
# [8] = tested on: PPARg:RXRa 270nM:90nM, anti-RXR (NR concentration 270 nM, RXRa partner concentration 90 nM)
# Method in brief: as §1
# [9] = tested on: PPARg:RXRa 30nM:10nM, anti-RXR (NR concentration 30 nM, RXRa partner concentration 10 nM)
# Method in brief: as §1
# [10] = tested on: PPARg:RXRa 90nM:30nM, anti-RXR (NR concentration 90 nM, RXRa partner concentration 30 nM)
# Method in brief: as §1
# [11] = tested on: PPARg:RXRa DBDmut IVT, anti-RXR (DBD mutation: RXRa K156A/R161A, NR concentration 270 nM, RXRa partner concentration 90 nM)
# Method in brief: as §1
# [12] = tested on: PPARg:RXRa IVT, anti-PPARg (NR concentration 270 nM, RXRa partner concentration 90 nM)
# Method in brief: as §1
# [13] = tested on: PPARg DBDmut:RXRa IVT, anti-PPARg (DBD mutation: PPARg1 K132A/R137A, NR concentration 270 nM, RXRa partner concentration 90 nM)
# Method in brief: as §1
# [14] = tested on: PPARg DBDmut IVT, anti-PPARg (DBD mutation: PPARg1 K132A/R137A, NR concentration 270 nM)
# Method in brief: as §1
# [15] = tested on: PPARg homodimer (NR concentration 180 nM)
# Method in brief: as §1
# [16] = tested on: PXR:RXRa (NR concentration 270 nM, RXRa partner concentration 90 nM)
# Method in brief: as §1
# [17] = tested on: PXR homodimer (NR concentration 270 nM)
# Method in brief: as §1
# [18] = tested on: RARa:RXR (NR concentration 270 nM, RXRa partner concentration 90 nM)
# Method in brief: as §1
# [19] = tested on: RARa homodimer (NR concentration 270 nM)
# Method in brief: as §1
# [20] = tested on: RARb:RXRa (NR concentration 270 nM, RXRa partner concentration 90 nM)
# Method in brief: as §1
Sequence,PBM binding z-score [1],PBM binding z-score [2],PBM binding z-score [3],PBM binding z-score [4],PBM binding z-score [5],PBM binding z-score [6],PBM binding z-score [7],PBM binding z-score [8],PBM binding z-score [9],PBM binding z-score [10],PBM binding z-score [11],PBM binding z-score [12],PBM binding z-score [13],PBM binding z-score [14],PBM binding z-score [15],PBM binding z-score [16],PBM binding z-score [17],PBM binding z-score [18],PBM binding z-score [19],PBM binding z-score [20]
CTACCAAGGTAAACAAGGTCGTTGATTACTATTC,0.877,1.37,0.268,1.56,-0.376,1.57,0.314,0.42,-0.128,0.258,1.19,0.986,-0.194,0.206,0.169,2.25,1.6,1.75,0.382,0.851
GGAACGAGGGCAAGTTGATACCAGAGTTTGATGG,1.04,0.448,-0.0805,0.373,0.0862,1.58,1.31,1.19,0.0746,0.594,3.63,3.07,-0.214,-0.247,0.551,0.835,0.927,0.537,0.0477,2.45
ATATGTAGGTTATCGGGTCATTGAGTTTGCGCAT,3.15,3.21,1.69,2.94,1.33,4.75,7.4,6.33,3.44,5.94,7.71,7.5,3.11,1.9,2.89,4.55,10.5,3.82,1.41,2.86
TCTAGTTGGTCAAAGGTCACACAGTCGAAATGCG,6.26,5.83,4,5.36,1.46,6.64,11.6,9.15,10,11.1,3.56,5.99,1.3,1.88,4.79,6.01,1.76,7.79,3.16,5.05
CAAACTAGGTCACAGAGTTCAAAGTCCGTGCGTA,6.27,6.12,7.46,4.98,0.834,6.05,9.65,7.78,6.58,8.06,8.6,9.07,5.41,5.72,4.68,6.97,14.2,5.88,1.27,4.91
CGAACTAGGTCAAGGACAGCGAATCTCCGCACGC,3.45,2.27,0.194,1.27,-0.45,4.72,7.46,6.26,3.42,5.68,7.76,8.26,2.54,2.03,1.63,1.06,0.0262,1.9,0.554,3.81
GCTGCTAGGTCAATTGATGGTCAGCTAAAGCTCG,2.8,2.21,-0.0789,1.47,0.292,2.93,1.36,1.87,-0.0907,1.18,4.15,3.1,-0.948,0.185,0.889,0.861,-0.942,1.75,-0.705,3.59
TTACCAAGGTGAAGGTCGTTGACCCCTCTGTAGA,6.12,5.25,2.15,4.5,-0.739,4.34,3.79,4.59,2.37,3.77,1.51,3.73,-0.0772,-0.567,2.99,4.73,0.313,5.73,0.145,2.87
CCTACTGGGCCATCAAGTCATTGATATCAACGTT,-0.198,-0.233,-0.0812,0.373,-0.319,1.02,0.723,1.67,0.283,0.805,3.82,3.91,-0.107,0.228,0.653,-0.138,-0.334,0.32,0.00429,0.23
CGAACTAGGTCATCCAGCACAGTGAATACATTGA,4.05,2.64,0.684,2.07,0.124,4.78,7.47,6.28,3.93,5.81,8.26,8.11,2.99,2.39,1.64,1.47,0.241,2.25,0.526,3.71
CGTCAAAGTTCAACTAAGGTAACGTCAAGCACGC,7.22,6.46,4.23,4.17,2.06,5.14,5.08,5.67,2.61,4.36,0.771,2.28,0.0665,0.943,3.82,5.69,4.39,4.56,1.85,5.3
ATCTCTAGGTAAAAGTTCAGTGCATCCCGAGGAT,0.914,1.67,1.72,0.979,0.86,4.39,8.17,7.48,7.56,8.52,1.88,3.85,0.957,1.05,1.6,2.28,2.08,1.69,1.4,2.36
GCTTACGGGTCAAAGGTGATAGCATGAATAGAAT,6.24,4.59,0.0435,4.64,0.353,6.57,10.2,8.54,7.83,9.26,5.42,5.3,1.11,0.857,2.81,4.78,-0.0532,6.93,0.406,4.09
ATATGTAGGTTAAGGGTCATTCCGGTTGGTTCGC,5.44,4.91,3.25,4.19,1.33,6.67,11.4,9.69,10.2,11.1,7.18,7.95,2.74,3.31,3.95,5.32,1.33,5.86,1.66,3.58
TCATATAGGGAAACAGGTGAAAGTCCGTAAGTTA,1.01,1.04,0.121,1.11,-0.148,1.74,1.69,3.03,4.32,3.7,3.73,2.71,0.703,0.846,1.02,0.713,0.608,0.541,1.28,0.516
CCTAGTTGGTCAAGGTCACTCACGCTATAGGTAC,3.8,3.42,1.94,3.17,0.615,3.67,2.44,3.08,0.743,2.05,2.34,3.16,0.496,1.05,3.66,3.73,2.8,3.58,2.53,4
TAGCCTAGGTCATGCGGGCCAGTATGGTGTCGGC,3.96,3.27,-0.0396,1.44,-0.233,3.43,1.79,2.41,-0.0378,1.2,1.73,2.9,-0.0668,-0.181,0.816,1.42,-0.582,2.52,-0.311,3.65
ATCTCTAGATAAGACTCAGTTCAGTGAAGAACGC,-0.0405,-0.109,0.034,-0.147,0.392,-0.438,0.0934,-0.337,0.0965,0.00622,-0.453,-0.237,-0.428,1.1,-0.287,0.428,0.883,-0.0778,0.631,-0.306
ATCGAAAGGTCTACGAGGTGAGTATACACCGTTT,0.287,0.343,-0.515,0.353,-0.0521,1.03,0.797,0.573,0.114,0.523,-0.371,1.17,0.797,0.317,0.182,0.409,0.194,1.17,0.434,1.81
TCAGATAGGTAAACAGGTGAAAGTCCGTAAGTTA,0.678,0.827,0.121,0.939,-0.225,2.07,1.3,2.9,4.02,3.81,2.93,2.15,0.778,0.465,0.969,0.684,0.401,1.05,1.15,0.891
CGTCCTAGGTCAGCAGGTCAGTGAAAGCGACGTG,2.92,2.04,0.0283,1.6,-0.603,3.23,2.32,3.21,0.151,1.87,3.21,3.44,-0.463,-0.745,1.79,1.75,-0.5,2.64,-0.501,4.39
GCGACTGGGGCATTAGCAGGTTACCATAACTTAA,-0.284,0.0464,0.0141,0.936,-0.458,0.973,0.712,0.609,-0.0543,0.0308,3.92,2.83,-0.21,-0.476,0.463,-0.152,-0.13,0.182,-0.164,0.559
CGAACTAGGTCAAGGACAGTTAATCTCCGCACGC,3.29,2.36,0.153,1.58,-0.0529,4.46,7.29,6.38,3.78,5.73,8.24,8.35,2.25,0.939,1.62,1.5,0.185,1.87,0.669,3.76
CCTTACGGGTCACTGACAGGTTATTGCATTTGGA,5.44,4.13,0.625,3.78,0.134,5.14,4.45,4.46,1.42,2.91,3.48,3.61,0.525,0.563,2.74,3.89,0.344,4.51,0.71,4.04
CCGACTGGGCCAAGGTTACCATAACGCACAGCCA,0.00014,0.358,-0.181,0.279,-1.2,1.01,1.97,2.37,0.199,1.39,1.61,1.71,0.193,-0.788,0.313,0.153,-0.166,0.508,-0.101,0.98
CGAACTAGGTCATTCACAGGACAGTGAATAGTAA,4.72,3.19,0.593,2.48,0.493,4.67,7.34,6.26,3.72,5.9,8.25,8.21,1.5,0.729,1.48,1.77,0.314,2.2,0.779,3.72
